D1 PAM: enhances dopamine response at the human D1 receptor | P21728 | HEK293 TREx D1 cells, calcium flux, dopamine EC20 potentiation | potentiation, % at 10 µM | 360,000 tested, 0.036% active | AID 504651; in the data active = potentiation above about 30%
Target sequence (P21728 whole entry, looked up): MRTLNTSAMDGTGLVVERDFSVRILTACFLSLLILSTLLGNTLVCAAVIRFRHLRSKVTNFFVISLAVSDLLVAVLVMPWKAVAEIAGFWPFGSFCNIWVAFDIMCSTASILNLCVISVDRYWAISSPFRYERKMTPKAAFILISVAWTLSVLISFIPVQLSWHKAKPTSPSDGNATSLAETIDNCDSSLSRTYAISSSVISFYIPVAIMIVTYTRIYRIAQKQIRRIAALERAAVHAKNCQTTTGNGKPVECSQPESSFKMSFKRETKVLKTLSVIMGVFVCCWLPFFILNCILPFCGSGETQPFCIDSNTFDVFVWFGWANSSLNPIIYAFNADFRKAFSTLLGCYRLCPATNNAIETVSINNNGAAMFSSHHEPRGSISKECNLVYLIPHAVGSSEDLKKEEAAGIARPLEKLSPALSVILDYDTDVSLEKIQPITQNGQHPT
TRHR enhancer: allosteric enhancers of human TRH receptor. 360,000 tested, 0.66% active. P34981. TRHR cells, fluo-8 calcium fluorescence, EC20 TRH enhancement. enhancement, % at 2 µM; in the data active = enhancement above about 30%
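Enhancer read-out: after compound pinning and an initial kinetic agonist-mode read, an EC20 of TRH (10 nM final) was injected and fluo-8 calcium signal (Ex 480/Em 530) followed at 1 s/cycle for 100 cycles in TRHR-expressing cells.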
D1 ag: agonists of human D1 dopamine receptor | P21728 | HEK293 T-REx D1 cells, calcium flux, agonist mode | activation, % at 2 µM | 360,000 tested, 1% active | AID 504660
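Inducible HEK293 T-REx D1 cells, force-coupled to calcium signalling, were plated at 4000 cells/well with tetracycline and held overnight at 30 C. After no-wash calcium dye loading, compound-evoked calcium rise over 180 s flagged agonists.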
TRHR ag: activates the human TRH receptor; P34981; TRHR cells, calcium flux fluo-8, FDSS agonist mode; activation, % at 2 µM; 360,000 tested, 0.18% active; AID 493084
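In this calcium-flux screen, cells bearing human TRHR are dye-loaded with fluo-8, baselined for 10 cycles, then exposed to library compounds; positive kinetic calcium responses during the agonist phase mark hits, with TRH as control.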
D1 antag: blocks dopamine activation of the human D1 receptor; HEK293 TREx D1 cells, calcium flux, dopamine EC80; stronger effect = lower value; AID 504652; P21728; 360,000 tested, 3.2% active; activity change, negative = inhibition, % at 10 µM; in the data active = activity change below about -30%
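Compound effects on dopamine-evoked calcium signalling were measured in tetracycline-induced HEK293 Trex D1 cells. Dopamine at EC80 followed a 180 s compound pre-read, and fluorescence was tracked kinetically for 180 s more.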
A number is an active result; i = inactive; nt = not tested or not shown; ! = not active in a repeat. In the library only some 4.7% were active in any assay of this set; here they are far more common. Rule as the data show it, unless noted: active = activation above about 30%; inactive = the rest.

SMILES	D1 PAM	TRHR enhancer	D1 ag	TRHR ag	D1 antag
COC(=O)c1ccc(OC(=O)CS(=O)c2ccccc2[N+](=O)[O-])cc1 (stereo unspecified)	i	i	i	i	i
COCCNC(=S)N/N=C(\C)c1ccc(O)cc1	i	i	i	i	i
O=C(c1ccccc1)c1ccc(O)cc1O	i	i	60.2	i	i
N#Cc1c(N)nc(SCc2ccncc2)c(C#N)c1-c1cccs1	i	i	i	i	-34
CCN(CCO)Cc1csc2ccc(C(C)(C)C)cc12	i	i	i	i	-81.7
CCCCC#Cc1cncc(C(=O)NN)c1	i	i	i	i	-54.3
Cc1ccc(NC(=S)NCc2ccccc2)cc1S(=O)(=O)N1CCCCC1	i	i	33	i	-35
Cc1ccc(C(C)C)c(OCC(=O)OCc2c(C)noc2C)c1	i	i	i	i	i
O=C(NCc1nc(-c2ccc(C(F)(F)F)cc2)no1)c1cccs1	i	i	i	i	-34
O=C(CSc1nc2ccc(NC(=O)CSc3nnnn3-c3ccccc3)cc2s1)Nc1ccccc1	i	i	i	i	i
COCCN=C1N[C@@H](c2ccc(Br)cc2)C(C(=O)OC)=C(C)N1Cc1ccccc1	i	i	34!	i	-34!
O=C(Nc1ccc(F)cc1)C1CCC(N2C(=O)c3ccccc3C2=O)CC1 (stereo unspecified)	i	i	i	i	-30
CN1CCS/C1=C/C=C1/SC(=S)N(Cc2ccccc2)C1=O	i	i	54.8	i	i
CN(C)S(=O)(=O)N(CC(=O)NCc1ccccc1)c1ccccc1	i	i	i	i	i
COC(=O)C1=C(C)N(Cc2ccco2)C(=O)N[C@H]1c1ccccc1	i	i	i	i	-49
Cn1c(C(=O)NCc2ccccc2F)cc2cc(S(=O)(=O)N3CCCCC3)ccc21	i	i	i	i	i
CCN(CC)CCN1C(=O)C(=O)/C(=C(/O)c2ccc(OC)cc2)C1c1ccco1 (stereo unspecified)	i	i	i	i	-34.0
CCOC(=O)C1=NN(C(=O)c2cccc(Br)c2)C(O)(C(C)(C)C)C1 (stereo unspecified)	i	i	50.8	i	i
O=C1C2CCCCN2C(=O)N1CCCCN1CCN(c2cccc(Cl)c2)CC1 (stereo unspecified)	i	32	i	i	-39
O=C(O)/C=C\C(=O)Nc1ccc(N2CCN(c3ccc(F)cc3)CC2)cc1	i	i	i	i	i
CCN1/C(=C/C=C/C=C/C=C/c2sc3ccccc3[n+]2CC)Sc2ccccc21	i	32	i	i	i
Cc1ccc(CNC(=O)c2sc3nc[nH]c(=O)c3c2C)cc1	i	i	i	i	i
CCOC(=O)c1sc(NC(=O)c2cccc(S(=O)(=O)N3CCN(C)CC3)c2)cc1C	i	i	i	i	-35
Cc1ccc(S(=O)(=O)N2CCCCC2)cc1C(=O)NCc1ccccn1	i	i	i	i	i
CCCCn1nnc(NC(=O)c2cc3ccccc3o2)n1	i	i	i	i	-36
SMILES	D1 PAM	TRHR enhancer	D1 ag	TRHR ag	D1 antag
CCOc1nc(C)ccc1-c1noc(-c2ccco2)n1	i	i	i	i	i
CCOc1ccc(NC2=NCC(=O)N2CCc2ccccc2)cc1	i	i	102	i	-65
COc1ccc(-c2nc3ccccc3n3c(-c4ccc(OC)cc4)c4c(=O)n(C)c(=O)n(C)c4c23)cc1	i	i	i	i	i
CCc1sc(Nc2cccc(Cl)c2C)nc1-c1cc2cccc(OC)c2oc1=O	i	i	i	i	i
O=C(c1cccs1)N1CCc2ccccc21	i	i	i	i	i
Cc1cccc(NC(=O)c2sc3nc4c(cc3c2N)CN(C(C)C)CC4)c1	i	i	i	i	i
CCOc1ccc(Nc2oc(/C=C/c3cccc(OC)c3)nc2C#N)cc1	i	i	i	i	i
COc1cc(C(=O)NCC(=O)N/N=C/c2ccccn2)cc(OC)c1OC	i	34.9	i	i	i
c1ccc(C2(CN3CCNC[C@H]3Cc3cccc4ccccc34)CC2)cc1	i	i	77	i	-56
Cc1ccc(O)c(NC(=O)COCc2cc(-c3ccco3)on2)c1	i	i	i	i	i
COc1ccc(Br)cc1CSC(=N)N	i	i	i	i	i
CCOC(=O)C1(Nc2nccs2)Sc2ccccc2NC1=O (stereo unspecified)	i	i	i	i	-33.6
O=C(OCCN1C(=O)c2cccc3c(N4CCOCC4)ccc(c23)C1=O)c1ccccc1Cl	i	i	167.4	i	i
Cc1ccc(NC(=O)C(=O)NCC(c2cccnc2)N2CCc3ccccc32)cc1Cl (stereo unspecified)	i	i	i	i	i
O=S(=O)(c1ccc(Cl)cc1)n1ccc2cccnc21	i	i	i	i	-36
CC(=O)Nc1ccc(S(=O)(=O)Nc2cccc(-c3ccc4nncn4n3)c2)cc1	i	i	i	i	i
Cc1ccc(Cl)cc1NC(=O)c1cc2ccccc2cc1O	i	i	i	i	-45
O=C(Cn1c(=O)nc(-c2ccccc2)c2ccccc21)NCCc1ccccc1	i	i	i	i	i
CCC(O)CNc1nc(-n2nc(C)cc2C)nc2sc3c(c12)CCCC3 (stereo unspecified)	i	i	i	i	i
C=CCNC(=S)Nc1ccc2nsnc2c1	i	i	i	i	-89.5
c1nc2sc3c(c2c2nnnn12)CCCC3	i	i	i	i	i
COc1ccc(CCCc2nnc(SCC(=O)Nc3ccc(F)cc3)o2)cc1C	i	i	i	i	-50
O=C(COc1ccc(C(=S)N2CCOCC2)cc1Cl)Nc1ccccc1Cl	i	34	i	i	i
COc1ccc(/C=C(\NC(=O)c2ccccc2)C(=O)NC2CCCCC2)cc1	i	i	i	i	i
Cc1nn(C2CCS(=O)(=O)C2)c(Cl)c1/C=C/C(=O)OCC(N)=O (stereo unspecified)	i	33	i	i	i
SMILES	D1 PAM	TRHR enhancer	D1 ag	TRHR ag	D1 antag
CC(C)c1c(C(=O)N/N=C/c2cccnc2)nnn1-c1nonc1N	i	i	i	i	i
c1ccc(CNc2ncnc3c2cnn3-c2ccccc2)cc1	i	i	i	i	i
COc1cc2[nH]c(=O)n(CCC(=O)N3CCN(c4ccc(Cl)cc4)CC3)c(=O)c2cc1OC	i	i	i	i	i
Cc1ccc(NC(=O)Cn2c(=O)c3cc(Cl)ccc3n3nncc23)cc1	i	i	i	i	i
CCC(C)NC(=O)CCNS(=O)(=O)c1ccc(Br)cc1 (stereo unspecified)	i	i	i	i	-93
CCOC(=O)c1nnn(-c2nonc2N)c1-c1ccccc1	i	i	i	i	-44
